# From PubChem BioAssay (NCI)
# The panel holds about 79,000 compounds, 15% with a hit somewhere; the sample as a whole holds those more often. Unmarked numbers belong to inactive results. The source made the active and inactive calls. Rule as the data show it: active = growth inhibition above about 70%; inactive = the rest.
# Experiments:
# [1] = NCI Yeast Anticancer Drug Screen. Data for the rad52 strain (AID 147);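 also: 0% = growth of vehicle-treated control cultures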; settings: S. cerevisiae rad52 mutant growth inhibition, active compounds read high
# In short: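 Compounds are applied to a genetically defined yeast strain lacking normal DNA damage repair, and inhibition of growth is expressed relative to cultures given vehicle only.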
# [2] = NCI Yeast Anticancer Drug Screen. Data for the wt1 strain (AID 149);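 also: 0% = growth of vehicle-treated wt1 cultures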; settings: S. cerevisiae wt1 strain (SPY 50644) growth inhibition, active compounds read high
# In short: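 Growth inhibition read against vehicle controls after compound exposure of the wt1 yeast strain.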
# [3] = NCI Yeast Anticancer Drug Screen. Data for the rad50EPP+ strain (AID 151);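 also: 0% = growth of vehicle-treated control cultures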; settings: S. cerevisiae rad50 mutant strain, active compounds read high
# In short: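 Compounds were applied to the rad50EPP+ yeast strain, which bears a defined DNA repair alteration, and growth inhibition was determined relative to vehicle-treated cultures.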
# [4] = NCI Yeast Anticancer Drug Screen. Data for the mgt1 strain (AID 153); settings: S. cerevisiae mgt1 mutant growth inhibition, active compounds read high
# In short: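 Strain: mgt1 yeast, one of a set carrying defined DNA damage repair or cell cycle control alterations. Compound-treated growth compared with vehicle.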
# [5] = NCI Yeast Anticancer Drug Screen. Data for the rad50 strain (AID 155);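 also: 0% = growth of vehicle-only cultures of the same strain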; settings: S. cerevisiae rad50 strain growth inhibition, active compounds read high
# In short: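 Readout: growth inhibition relative to vehicle-treated cultures. Compound exposure was carried out in a genetically defined yeast strain deficient in DNA damage repair.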
# [6] = NCI Yeast Anticancer Drug Screen. Data for the mec2-1 strain (AID 157); settings: S. cerevisiae mec2-1 strain, active compounds read high
# In short: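 Strain: mec2-1 (DNA repair/cell cycle alteration). Compound exposure, then growth measured; inhibition expressed relative to vehicle.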
# [7] = NCI Yeast Anticancer Drug Screen. Data for the rad14 strain (AID 159);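 also: 0% = growth of vehicle-treated control cultures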; settings: S. cerevisiae rad14 strain growth inhibition, active compounds read high
# In short: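 Growth inhibition vs vehicle controls; genetically altered yeast strain (DNA damage repair defect) treated with test compounds.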
# [8] = NCI Yeast Anticancer Drug Screen. Data for the sgs1 mgt1 strain (AID 161);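 also: 0% = growth of cultures given vehicle only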; settings: S. cerevisiae sgs1 mgt1 strain, active compounds read high
# In short: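 Inhibition of yeast growth, normalised to vehicle-treated controls, is reported for a strain bearing genetic alterations in DNA damage repair.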
# [9] = NCI Yeast Anticancer Drug Screen. Data for the CLN2oe strain (AID 163);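 also: 0% = growth of vehicle-only control cultures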; settings: S. cerevisiae CLN2oe strain, active compounds read high
# In short: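 Growth of a genetically modified yeast strain is measured after compound exposure and compared with cultures given vehicle alone.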
# [10] = NCI Yeast Anticancer Drug Screen. Data for the cln2 rad14 strain (AID 165);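 also: 0% = growth equal to vehicle treated cultures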; settings: S. cerevisiae cln2 rad14 strain, active compounds read high
# In short: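 Compounds are applied to the cln2 rad14 yeast strain, and growth is then compared with that of vehicle-treated cultures to give inhibition.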
# [11] = NCI Yeast Anticancer Drug Screen. Data for the bub3 strain (AID 167); settings: S. cerevisiae bub3 mutant strain, active compounds read high
# In short: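 Readout: yeast growth inhibition, expressed relative to vehicle-only wells. The test organism is a mutant strain from a panel with lesions in DNA repair or checkpoint genes.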
# [12] = NCI Yeast Anticancer Drug Screen. Data for the wt2 strain (AID 169);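 also: 0% = growth of vehicle-treated yeast cultures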; settings: S. cerevisiae wt2 strain growth inhibition, active compounds read high
# In short: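 This strain belongs to a panel of yeast strains with defined genetic alterations in DNA damage repair or cell cycle control. Compounds are applied, and growth inhibition is measured against vehicle-treated cultures.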
# [13] = NCI Yeast Anticancer Drug Screen. Data for the mlh1 strain (AID 171);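 also: 0% = growth of vehicle-treated control cultures of the same strain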; settings: S. cerevisiae mlh1 strain growth inhibition, active compounds read high
# In short: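 Growth of the mutant yeast strain after compound exposure, expressed as inhibition relative to vehicle-only controls.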
# [14] = NCI Yeast Anticancer Drug Screen. Data for the sgs1 strain (AID 173);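 also: 0% = growth of vehicle-only control cultures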; settings: S. cerevisiae sgs1 mutant, active compounds read high
# In short: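 Growth of a yeast strain bearing a defined genetic alteration is measured after compound treatment. Inhibition is expressed relative to vehicle-only controls.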
# [15] = NCI Yeast Anticancer Drug Screen. Data for the mlh1 rad18 strain (AID 175); settings: S. cerevisiae mlh1 rad18 strain growth inhibition, active compounds read high
# In short: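 Read-out is yeast growth inhibition, calculated against vehicle-only controls. The compound was applied to a strain engineered with DNA damage repair alterations.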
# [16] = NCI Yeast Anticancer Drug Screen. Data for the rad18 strain (AID 177); settings: S. cerevisiae rad18 mutant growth inhibition, active compounds read high
# In short: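 Growth of the mutant yeast strain after compound exposure, normalised to vehicle-only cultures.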
# [17] = at 5.0 µM (retest, dose inferred, filed as 0.5)
# [18] = at 50.0 µM (retest, dose inferred, filed as 5.0)
structure (smiles),measurement,setting,value
NNc1ccccc1-c1nc2ccccc2[nH]1,growth inhibition,[1]; at 1.2 µM,1%
same,growth inhibition,[1]; at 3.7 µM,7%
same,growth inhibition,[1]; at 11.0 µM,9%
same,growth inhibition,[1]; at 33.0 µM,17%
same,growth inhibition,[1]; at 100.0 µM,60%
same,growth inhibition,[2]; at 1.2 µM,-4%
same,growth inhibition,[2]; at 3.7 µM,-3%
same,growth inhibition,[2]; at 11.0 µM,-5%
same,growth inhibition,[2]; at 33.0 µM,-4%
same,growth inhibition,[2]; at 100.0 µM,25%
same,growth inhibition,[3]; at 1.2 µM,2%
same,growth inhibition,[3]; at 3.7 µM,6%
same,growth inhibition,[3]; at 11.0 µM,12%
same,growth inhibition,[3]; at 33.0 µM,24%
same,growth inhibition,[3]; at 100.0 µM,59%
same,growth inhibition,[4]; at 1.2 µM,-3%
same,growth inhibition,[4]; at 3.7 µM,-2%
same,growth inhibition,[4]; at 11.0 µM,0%
same,growth inhibition,[4]; at 33.0 µM,-1%
same,growth inhibition,[4]; at 100.0 µM,48%
same,growth inhibition,[5]; at 1.2 µM,-1%
same,growth inhibition,[5]; at 3.7 µM,5%
same,growth inhibition,[5]; [17],-144%
same,growth inhibition,[5]; at 11.0 µM,6%
same,growth inhibition,[5]; at 33.0 µM,26%
same,growth inhibition,[5]; [18],53%
same,growth inhibition,[5]; at 50.0 µM,75.9% (active)
same,growth inhibition,[5]; at 100.0 µM,60%
same,growth inhibition,[6]; at 1.2 µM,3%
same,growth inhibition,[6]; at 3.7 µM,3%
same,growth inhibition,[6]; [17],-50%
same,growth inhibition,[6]; at 11.0 µM,2%
same,growth inhibition,[6]; at 33.0 µM,1%
same,growth inhibition,[6]; [18],-40%
same,growth inhibition,[6]; at 50.0 µM,48.4%
same,growth inhibition,[6]; at 100.0 µM,20%
same,growth inhibition,[7]; at 1.2 µM,-2%
same,growth inhibition,[7]; at 3.7 µM,-5%
same,growth inhibition,[7]; at 11.0 µM,-1%
same,growth inhibition,[7]; at 33.0 µM,0%
same,growth inhibition,[7]; at 100.0 µM,49%
same,growth inhibition,[8]; [17],-61%
same,growth inhibition,[8]; [18],27%
same,growth inhibition,[8]; at 50.0 µM,11.7%
same,growth inhibition,[9]; at 1.2 µM,-2%
same,growth inhibition,[9]; at 3.7 µM,-1%
same,growth inhibition,[9]; at 11.0 µM,-3%
same,growth inhibition,[9]; at 33.0 µM,-9%
same,growth inhibition,[9]; at 100.0 µM,35%
same,growth inhibition,[10]; [17],-63%
same,growth inhibition,[10]; [18],-73%
same,growth inhibition,[10]; at 50.0 µM,32.1%
same,growth inhibition,[11]; at 1.2 µM,-6%
same,growth inhibition,[11]; at 3.7 µM,-4%
same,growth inhibition,[11]; [17],-65%
same,growth inhibition,[11]; at 11.0 µM,-3%
same,growth inhibition,[11]; at 33.0 µM,-3%
same,growth inhibition,[11]; [18],-30%
same,growth inhibition,[11]; at 50.0 µM,76.9% (active)
same,growth inhibition,[11]; at 100.0 µM,30%
same,growth inhibition,[12]; at 1.2 µM,1%
same,growth inhibition,[12]; at 3.7 µM,0%
same,growth inhibition,[12]; at 11.0 µM,-1%
same,growth inhibition,[12]; at 33.0 µM,-1%
same,growth inhibition,[12]; at 100.0 µM,47%
same,growth inhibition,[13]; at 1.2 µM,6%
same,growth inhibition,[13]; at 3.7 µM,-3%
same,growth inhibition,[13]; at 11.0 µM,-3%
same,growth inhibition,[13]; at 33.0 µM,-3%
same,growth inhibition,[13]; at 100.0 µM,47%
same,growth inhibition,[14]; at 1.2 µM,0%
same,growth inhibition,[14]; at 3.7 µM,1%
same,growth inhibition,[14]; at 11.0 µM,0%
same,growth inhibition,[14]; at 33.0 µM,-1%
same,growth inhibition,[14]; at 100.0 µM,47%
same,growth inhibition,[15]; [17],-114%
same,growth inhibition,[15]; [18],-3%
same,growth inhibition,[15]; at 50.0 µM,91% (active)
same,growth inhibition,[16]; at 1.2 µM,0%
same,growth inhibition,[16]; at 3.7 µM,-2%
same,growth inhibition,[16]; at 11.0 µM,0%
same,growth inhibition,[16]; at 33.0 µM,0%
same,growth inhibition,[16]; at 100.0 µM,48%
COc1ccc2c(c1)CCCC(Br)C2=O (stereo not drawn),growth inhibition,[1]; at 1.2 µM,12%
same,growth inhibition,[1]; at 3.7 µM,17%
same,growth inhibition,[1]; at 11.0 µM,27%
same,growth inhibition,[1]; at 33.0 µM,64%
same,growth inhibition,[1]; at 100.0 µM,98% (active)
same,growth inhibition,[2]; at 1.2 µM,14%
same,growth inhibition,[2]; at 3.7 µM,0%
same,growth inhibition,[2]; at 11.0 µM,17%
same,growth inhibition,[2]; at 33.0 µM,51%
same,growth inhibition,[2]; at 100.0 µM,98% (active)
same,growth inhibition,[3]; at 1.2 µM,5%
same,growth inhibition,[3]; at 3.7 µM,28%
same,growth inhibition,[3]; at 11.0 µM,30%
same,growth inhibition,[3]; at 33.0 µM,67%
same,growth inhibition,[3]; at 100.0 µM,97% (active)
same,growth inhibition,[4]; at 1.2 µM,26%
same,growth inhibition,[4]; at 3.7 µM,23%
same,growth inhibition,[4]; at 11.0 µM,36%
same,growth inhibition,[4]; at 33.0 µM,78% (active)
same,growth inhibition,[4]; at 100.0 µM,98% (active)
same,growth inhibition,[5]; at 1.2 µM,30%
same,growth inhibition,[5]; at 3.7 µM,28%
same,growth inhibition,[5]; [17],11%
same,growth inhibition,[5]; at 11.0 µM,31%
same,growth inhibition,[5]; at 33.0 µM,70% (active)
same,growth inhibition,[5]; [18],48%
same,growth inhibition,[5]; at 50.0 µM,37.4%
same,growth inhibition,[5]; at 100.0 µM,98% (active)
same,growth inhibition,[6]; at 1.2 µM,38%
same,growth inhibition,[6]; at 3.7 µM,41%
same,growth inhibition,[6]; [17],-13%
same,growth inhibition,[6]; at 11.0 µM,54%
same,growth inhibition,[6]; at 33.0 µM,71% (active)
same,growth inhibition,[6]; [18],78% (active)
same,growth inhibition,[6]; at 50.0 µM,86.2% (active)
same,growth inhibition,[6]; at 100.0 µM,97% (active)
same,growth inhibition,[7]; at 1.2 µM,3%
same,growth inhibition,[7]; at 3.7 µM,2%
same,growth inhibition,[7]; at 11.0 µM,14%
same,growth inhibition,[7]; at 33.0 µM,64%
same,growth inhibition,[7]; at 100.0 µM,98% (active)
same,growth inhibition,[8]; [17],17%
same,growth inhibition,[8]; [18],90% (active)
same,growth inhibition,[8]; at 50.0 µM,88.3% (active)
same,growth inhibition,[9]; at 1.2 µM,1%
same,growth inhibition,[9]; at 3.7 µM,11%
same,growth inhibition,[9]; at 11.0 µM,-9%
same,growth inhibition,[9]; at 33.0 µM,45%
same,growth inhibition,[9]; at 100.0 µM,96% (active)
same,growth inhibition,[10]; [17],39%
same,growth inhibition,[10]; [18],59%
same,growth inhibition,[10]; at 50.0 µM,34.3%
same,growth inhibition,[11]; at 1.2 µM,-7%
same,growth inhibition,[11]; at 3.7 µM,-10%
same,growth inhibition,[11]; [17],-12%
same,growth inhibition,[11]; at 11.0 µM,-4%
same,growth inhibition,[11]; at 33.0 µM,50%
same,growth inhibition,[11]; [18],97% (active)
same,growth inhibition,[11]; at 50.0 µM,90.1% (active)
same,growth inhibition,[11]; at 100.0 µM,97% (active)
